# High-throughput results deposited in PubChem by National Center for Advancing Translational Sciences (NCATS).
# Compounds with a hit are over-represented: about 3.1% of the library has one in this group of screens.
# Tau fluor cs: Counterscreen qHTS for Inhibitors of Tau Fibril Formation, Fluorescence Polarization; tau K18 P301L Alexa594 fluorescence, heparin fibrillization; Potency, µM (top dose mostly 57.7 µM); 0.93% of 280,000 active; AID 1463, 2008; note: nearly all actives have a fitted effect of over 55% in size
#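 Human K18 P301L tau (15 uM unlabeled plus 0.24 uM Alexa 594-labeled, final) in 100 mM sodium acetate pH 7 was mixed with compound and 20 uM heparin and incubated 6 hr at 37 C.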
# Tau FP inhib: qHTS for Inhibitors of Tau Fibril Formation, Fluorescence Polarization; K18 P301L tau heparin fibrillization, Alexa594 FP, 6 h; Potency, µM (highest dose often 57.7 µM), hits mostly inhibitors; 0.39% of 280,000 active; note: nearly all actives have a fitted effect of over 55% in size
#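 Read-out: fluorescence polarization of Alexa 594-labeled tau (0.24 uM), 555 nm excitation, 632 nm emission. Mixtures held 15 uM unlabeled K18 P301L, compound and 20 uM heparin, pH 7 acetate buffer, incubated 6 hr at 37 C.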
# TRb-SRC2 inh: qHTS for Inhibitors of the Interaction of Thyroid Hormone Receptor and Steroid Receptor Coregulator 2 | Thyroid hormone receptor beta (Homo sapiens), P10828 | TRbeta-SRC2 peptide binding, fluorescence polarization; receptor liganded with 1 µM T3 | Potency, µM (doses to about 106 µM), hits mostly inhibitors | 0.065% of 280,000 active | AID 1469, 2008; note: nearly all actives have a fitted effect of over 50% in size
# Target sequence (P10828 whole entry, looked up): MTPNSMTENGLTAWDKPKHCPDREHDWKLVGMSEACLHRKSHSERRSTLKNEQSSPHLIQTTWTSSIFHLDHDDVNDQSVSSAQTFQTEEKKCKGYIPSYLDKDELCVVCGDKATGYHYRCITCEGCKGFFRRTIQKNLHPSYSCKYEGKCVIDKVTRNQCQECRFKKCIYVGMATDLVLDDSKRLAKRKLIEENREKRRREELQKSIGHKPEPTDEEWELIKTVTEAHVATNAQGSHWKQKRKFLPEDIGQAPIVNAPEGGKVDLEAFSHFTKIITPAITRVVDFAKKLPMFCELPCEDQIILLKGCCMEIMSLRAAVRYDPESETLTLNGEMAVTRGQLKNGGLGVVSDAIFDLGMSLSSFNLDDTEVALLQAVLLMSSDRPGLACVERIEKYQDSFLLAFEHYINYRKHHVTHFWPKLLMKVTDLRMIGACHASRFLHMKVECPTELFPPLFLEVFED
#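 Fluorescence polarization of 20 nM Texas Red SRC2 peptide with 0.6 uM human TRb ligand-binding domain, in Tris buffer with 1uM T3 and 5% DMSO. Incubated 5 hr ambient; normalized to unbound and bound controls.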
# Tau ThT inhib: qHTS for Inhibitors of Tau Fibril Formation, Thioflavin T Binding. AID 1460, 2008. Potency, µM (top dose mostly 57.4 µM), most hits filed as inhibitors. recombinant tau K18 P301L (four-repeat tau fragment), heparin-induced fibrillization, ThT fluorescence. Microtubule-associated protein tau (Homo sapiens), P10636. 2.1% of 270,000 active; note: nearly all actives have a fitted effect of over 55% in size
#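 K18 P301L tau (15 uM + 0.24 uM Alexa 594-tagged), heparin 20 uM, NaOAc pH 7, 6 h 37 C; ThT 30 uM, 1 h RT, ex 450/em 510 nm.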
# TR SRC2 fluor cs: Total Fluorescence Counterscreen for Inhibitors of the Interaction of Thyroid Hormone Receptor and Steroid Receptor Coregulator 2. TRb/SRC2 Texas Red total fluorescence interference. 0.29% of 280,000 active. AID 1479, 2009. Potency, µM (series often up to 106 µM); active = well fitted curve in either direction with a large enough effect; inconclusive = small, poorly fitted or top-dose-only effect
#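 Human TRb ligand-binding domain at 0.6 uM with 20 nM Texas Red SRC2 peptide in Tris buffer containing 1 uM T3 and 5% DMSO, incubated with compound 5 h at ambient temperature. Total fluorescence (555/632 nm) calculated as parallel + 2 × perpendicular.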
# Numbers stand for hits; i = inactive; ? = inconclusive; nt = not tested or not shown; [ ] = another dose, or the depositor's remark. Unless noted, calls come from the whole dose curve; as a rule, active = well fitted curve in the direction sought with a large enough effect; inconclusive = small, poorly fitted or top-dose-only effect, or another doubt; inactive = no such curve, though single readings can be large; an effect the other way counts as inactive or inconclusive.
SMILES,Tau fluor cs,Tau FP inhib,TRb-SRC2 inh,Tau ThT inhib,TR SRC2 fluor cs
Cc1ccc(NC(=O)CSCn2nnc3c(=O)[nH]c(Cc4ccc(F)cc4)nc32)c(C)c1,i,i,i,i,0.32µM[quencher]
CC(=O)Nc1ccc(S(=O)(=O)Oc2ccc3c(c2)C(C)=CC(C)(C)N3)cc1,14.1µM[quencher],?,i,?,i
CCCN1C(=O)C2(c3ccccc31)c1c(oc3ccc(F)cc3c1=O)C(=O)N2CCCOC(C)C (stereo unspecified),i,i,?,i,3.55µM[quencher]
Cc1ccc(-c2[nH]c3ccccc3c2SCCNC(=O)c2cc3ccccc3oc2=O)cc1,8.9µM[quencher],i,i,?,i
COc1ccc(OC)c(CNC(=O)C2CCCCN2S(=O)(=O)c2ccc(F)cc2)c1 (stereo unspecified),i,i,i,i,i
Cc1[nH][nH]c(=O)c1C(c1c(C)[nH][nH]c1=O)c1cn(Cc2cccc3ccccc23)c2ccccc12,?,?,?,10µM,i
CC1(C)CO[C@H](CC(=O)O)CN1,i,i,i,i,i
CC(=O)c1ccc(NC(=S)Nc2ccc(Br)c(Cl)c2)cc1,?,?,i,i,i
CC(=O)c1ccc(NC(=O)Cn2c3ncccc3c(=O)n2-c2ccc(C)cc2)cc1,?,?,?,i,89µM[quencher]
CS(=O)(=O)Nc1cccc(-c2nc(Nc3ccc(F)cc3)c3ccccc3n2)c1,?,?,i,i,i
C/C(=N\Nc1cccc2cccnc12)c1ccc(N)cc1,?,?,i,25µM,i
O=C(C1=C(O)C(=O)N(c2ncccn2)C1c1ccc(Cl)c(Cl)c1)c1ccco1 (stereo unspecified),?,?,i,17.8µM,i
CCCNC(=O)OC[C@@H]1O[C@H](CCO/N=C\[C@@H](C)[C@H](OCc2ccccc2)C(C)C)C=C[C@@H]1Oc1ccc(OC)cc1,i[11.6 µM],i[11.6 µM],i[11.2 µM],i[11.5 µM],i[11.2 µM]
Cc1ccc(C(C[N+](=O)[O-])Sc2ccc(N)cc2)cc1 (stereo unspecified),?,?,i,18µM,i
COc1ccc(-c2noc(CSCC(=O)Nc3cccc(C(F)(F)F)c3)n2)cc1OC,i,i,i,i,i
CC(=O)Nc1ccc(S(=O)(=O)Oc2ccc(/C=N/NC(=O)c3ccc(Cl)cc3)cc2)cc1,?,13µM,i,?,i
COc1cc(/C=C2/SC(=Nc3ccc(O)cc3)NC2=O)cc(OC)c1O,i,i,i,?,i
COC/C=C/C1=CC2=CC(=O)C(C)(OC(=O)c3cnc4ccccc4n3)C(=O)C2=CN1Cc1ccc(OC)cc1 (stereo unspecified),?,?,i[11.2 µM],12.6µM,i[11.2 µM]
CCCc1nn2c(=O)cc(COC(=O)c3ccccc3NC(=O)C3CCCCC3)nc2s1,i,i,i,i,i
CCCCNc1cc(C)nc(NCc2ccccc2)n1,i,i,i,i,i
O=C(NCc1ccc2[nH]c3c(c2c1)CCCC3)c1ccc(S(=O)(=O)N2CCOCC2)cc1,?,i,i,i,i
O=C1CN(C(=O)CSc2nc(-c3ccccc3)cs2)c2ccccc2N1,i,i,i,i,i
O=C(NCCSc1c(-c2ccccc2)[nH]c2ccccc12)c1cc2ccccc2oc1=O,7.1µM[quencher],i,i,?,i
CCOC(=O)c1ccc(/C=C2/C=C(c3ccccc3)N(c3ccc(Cl)c(C(=O)O)c3)C2=O)cc1,i,i,i,15.8µM,i
O=C1Nc2cc3c(cc2C1=O)sc1ccccc13,?,i,i,1.1µM,i
SMILES,Tau fluor cs,Tau FP inhib,TRb-SRC2 inh,Tau ThT inhib,TR SRC2 fluor cs
Cc1ccc(/C=N/Nc2cc(C)nc(NCc3ccccc3)n2)cc1,?,?,i,?,i
Clc1nnc(NN=C2CCCC2)c2ccccc12,?,i,i,25.1µM,i
CCO[Si](CCC#N)(OCC)OCC,nt,nt,i,nt,i
CC1=CC(C)(C)Nc2ccc(OC(=O)CCN3C(=O)c4ccccc4C3=O)cc21,?,?,i,?,i
CCCCCCCCCCCCCCCCCCN,nt,nt,i,nt,i
Oc1ccc(Nc2nc(-c3ccc(Cl)cc3)nc3ccccc23)cc1,4µM[quencher],?,i,13µM,i
Cc1ccc(-c2ccc(/C=C(\C#N)C(N)=S)n2C)cc1,?,i,i,1µM,i
